Source: PubChem BioAssay (NCI)
This is part of a sample that, as a whole, favours compounds with a hit. Of some 83,000 tested, about 20% had one in any assay.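 96-well plates, one dose, 48 hours. Percent growth reported; active if below 10.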 Activity calls are given as the source filed them.

Each compound was assayed on HOP-92 NSCLC (assay: NCI-60 one-dose screen, 48 h (100 = growth as untreated, 0 = no growth, -100 = all killed)). Settings: 10 µM unless noted.
In the case of `COC(=O)[C@]12CC[C@@H](C)[C@H](C)[C@@H]1C1=CC[C@@H]3[C@@]4(C)C(C=O)=C[C@@](C)(COC(=O)c5ccco5)C4=CC[C@@]3(C)[C@]1(C)CC2`, the growth was -15.5% (active). With `Nc1n[nH]c2cc(F)c([C@@H]3Nc4c(F)cc5[nH]ncc5c4[C@H]4C5CCC(C5)[C@@H]34)cc12` (some centres undefined) the growth was 33.8% (inactive). `CC1(c2ccccc2)NC(=O)N(NC(=O)CSc2nc(-c3cccs3)nc3ccccc23)C1=O` (centres undefined) was tested, and the growth was 77.4% (inactive). For `CC(C)C(=O)Nc1n[nH]c2cc(-c3cccc(NS(=O)(=O)C4CC4)c3)ccc12`, the growth was 72.7% (inactive). `COc1c(CCC[P+](c2ccccc2)(c2ccccc2)c2ccccc2)cc2c(c1OC)OCO2` was tested, and the growth was -4.16% (active). With `CN(C)CC1=NC2SC=C(c3ccccc3)C2C(=O)N1CC#N` (centres undefined) the growth was -14.6% (active). In the case of `Cc1cc(C)c2c(-c3nnc(N)s3)cc(=O)oc2c1`, the growth was 115% (inactive). In the case of `C[C@]12CC[C@@H]3c4cc(OC(F)F)c(O)cc4CC[C@H]3[C@@H]1CC[C@@H]2OS(N)(=O)=O`, the growth was 74.6% (inactive). `NC(=S)Nc1cccc(O)c1` was tested, and the growth was 98.9% (inactive). In the case of `O=C(Nc1ccc(-n2cc(-c3ccncc3)c(-c3ccc(Cl)c(O)c3)n2)cc1)N1CCOCC1`, the growth was 90.6% (inactive). With `COc1ccc(-c2cc(-c3cc(OC)c(OC)c(OC)c3)c(C#N)c(N3CCOCC3)n2)cc1O` the growth was 42.8% (inactive). In the case of `COC(=O)CCC1=C(C)C2=NC1=CC1=NC(=CC3=NC(=Cc4[nH]c(/c(=C(/C)O)c4C)=C2)C(C(C)=O)=C3C)C(C)=C1CCC(=O)OC`, the growth was 88.2% (inactive). `COc1cccc(/C=C/C(=O)c2c(C)nc3ccccc3c2/C=C/c2ccc(C)cc2)c1OC` was tested, and the growth was 76.4% (inactive). For `COC1=C(OC)C(=O)C(OC)=C(OC)C1=O`, the growth was 103% (inactive). `Cn1c(-c2c(N)n(Cc3ccc(C(F)(F)F)cc3)c3nc(C#N)c(C#N)nc23)nc2ccccc21` was tested, and the growth was -48% (active). With `COc1ccc(/C=N/C2=C(C#N)C(c3ccc(OC)cc3)c3ccc4ccccc4c3O2)cc1` (centres undefined) the growth was 70.3% (inactive). For `O=[N+]([O-])c1ccc(C2CC(c3ccccc3)=Nc3ccccc3S2)cc1` (centres undefined), the growth was 81% (inactive). In the case of `COc1cccc(-c2nc3sccn3c2-c2ccnc(NCCNS(=O)(=O)c3cccc(F)c3)c2)c1`, the growth was 18.3% (inactive). In the case of `Cc1ccc(NS(=O)(=O)c2ccc3c(c2)C2OCCC2C(c2ccc(C(=O)C(C)C)cc2)N3)cc1C` (centres undefined), the growth was 74% (inactive). `C=C(C)[C@@H]1CC=C2c3sc(-c4ccc(C)cc4)nc3C[C@@H](C)[C@]2(C)C1` was tested, and the growth was 103% (inactive). `COc1ccc(C2=Nc3c(N)ncnc3NC(c3ccc4c(c3)OCO4)C2)cc1` (centres undefined) was tested, and the growth was 45.4% (inactive). `Cc1cccc(Cc2cnc(NC(=O)c3ccc4nnsc4c3)s2)c1` was tested, and the growth was 74.7% (inactive). With `CC(=O)n1c(-c2ccc(Cl)cc2)nc2c(c1=O)C(c1ccc(Cl)cc1)c1sc3c(Cl)cccc3c1O2` (centres undefined) the growth was 1.47% (active). With `C[C@H](NC(=O)[C@@H]1CSSC[C@@H](NC(=O)c2nc3ccccc3cc2O)C(=O)NCC(=O)N1C)c1ccccc1` the growth was 51.6% (inactive). For `COc1cc(/C=N/n2c(CN3CCOCC3)nc3ccccc3c2=O)cc(OC)c1OC`, the growth was 106% (inactive). `COc1ccc2c(c1)O/C(=C\c1cccc(OCC(=O)Nc3nc(C)c(C)s3)c1)C2=O` was tested, and the growth was -75.4% (active). With `O=c1c2c3c(sc2n2c(-c4cc(-c5ccccc5)nn4-c4ccccc4)nnc2n1Cc1ccccc1)CCCC3` the growth was 53.2% (inactive). With `Cc1ccc(Cl)cc1NC(=O)c1cc2ccccc2cc1O` the growth was -10.5% (active). `COc1ccc2[nH]c(O)c(/C=c3/cc4c(c(-c5ccc(F)c(OC)c5)n3)=Nc3ccccc3-4)c2c1` was tested, and the growth was 57.5% (inactive). With `Clc1cccc(Cl)c1C(Nc1nc2ccccc2s1)Nc1nc2ccccc2s1` the growth was 17.3% (inactive). With `COC(=O)[C@H](CSC)N(C)C(=O)[C@@H]1CSSC[C@@H](NC(=O)c2nc3ccccc3cc2O)C(=O)NCC(=O)N1C` the growth was 132% (inactive). In the case of `N[C@@H](CCCCNCC(=O)O)C(=O)O`, the growth was 64.5% (inactive). With `CC/C=C1/C(=O)C=C[C@@H]1C/C=C\CCCC(=O)O` the growth was 121% (inactive). For `CC(C)=C[C@@H]1c2c(c3ccccc3n(C)c2=O)O[C@H]2c3c(c4ccccc4n(C)c3=O)OC(C)(C)[C@@H]12`, the growth was -4.59% (active). For `N=C1CCC(=N)c2c1c(O)c1ccccc1c2O`, the growth was 88.7% (inactive). With `C(=N\Nc1ncc(-c2cc3cc4c(cc3o2)OCO4)s1)/c1ccco1` the growth was 63.2% (inactive). `Cc1ccc2[nH]c(=O)c3c(c2c1)OC(N)=C(C#N)C31c2cc(Br)ccc2-c2ccc(Br)cc21` was tested, and the growth was 42.7% (inactive).

These compounds were tested on NCI-H522 lung in the same assay as above. Settings: 10 µM unless noted.
For `COC(=O)[C@]12CC[C@@H](C)[C@H](C)[C@@H]1C1=CC[C@@H]3[C@@]4(C)C(C=O)=C[C@@](C)(COC(=O)c5ccco5)C4=CC[C@@]3(C)[C@]1(C)CC2`, the growth was -6.14% (active). For `Nc1n[nH]c2cc(F)c([C@@H]3Nc4c(F)cc5[nH]ncc5c4[C@H]4C5CCC(C5)[C@@H]34)cc12` (some centres undefined), the growth was 14.9% (inactive). For `CC1(c2ccccc2)NC(=O)N(NC(=O)CSc2nc(-c3cccs3)nc3ccccc23)C1=O` (centres undefined), the growth was 82.3% (inactive). With `CC(C)C(=O)Nc1n[nH]c2cc(-c3cccc(NS(=O)(=O)C4CC4)c3)ccc12` the growth was 40.8% (inactive). With `COc1c(CCC[P+](c2ccccc2)(c2ccccc2)c2ccccc2)cc2c(c1OC)OCO2` the growth was -11.8% (active). With `CN(C)CC1=NC2SC=C(c3ccccc3)C2C(=O)N1CC#N` (centres undefined) the growth was 84.5% (inactive). For `Cc1cc(C)c2c(-c3nnc(N)s3)cc(=O)oc2c1`, the growth was 101% (inactive). For `C[C@]12CC[C@@H]3c4cc(OC(F)F)c(O)cc4CC[C@H]3[C@@H]1CC[C@@H]2OS(N)(=O)=O`, the growth was 26% (inactive). With `NC(=S)Nc1cccc(O)c1` the growth was 93.1% (inactive). With `O=C(Nc1ccc(-n2cc(-c3ccncc3)c(-c3ccc(Cl)c(O)c3)n2)cc1)N1CCOCC1` the growth was 94% (inactive). With `COc1ccc(-c2cc(-c3cc(OC)c(OC)c(OC)c3)c(C#N)c(N3CCOCC3)n2)cc1O` the growth was 58.4% (inactive). With `COC(=O)CCC1=C(C)C2=NC1=CC1=NC(=CC3=NC(=Cc4[nH]c(/c(=C(/C)O)c4C)=C2)C(C(C)=O)=C3C)C(C)=C1CCC(=O)OC` the growth was 98.8% (inactive). In the case of `COc1cccc(/C=C/C(=O)c2c(C)nc3ccccc3c2/C=C/c2ccc(C)cc2)c1OC`, the growth was 50.5% (inactive). In the case of `COC1=C(OC)C(=O)C(OC)=C(OC)C1=O`, the growth was 108% (inactive). With `Cn1c(-c2c(N)n(Cc3ccc(C(F)(F)F)cc3)c3nc(C#N)c(C#N)nc23)nc2ccccc21` the growth was -3.31% (active). With `COc1ccc(/C=N/C2=C(C#N)C(c3ccc(OC)cc3)c3ccc4ccccc4c3O2)cc1` (centres undefined) the growth was 45.5% (inactive). `O=[N+]([O-])c1ccc(C2CC(c3ccccc3)=Nc3ccccc3S2)cc1` (centres undefined) was tested, and the growth was 94.6% (inactive). `COc1cccc(-c2nc3sccn3c2-c2ccnc(NCCNS(=O)(=O)c3cccc(F)c3)c2)c1` was tested, and the growth was 40.9% (inactive). In the case of `Cc1ccc(NS(=O)(=O)c2ccc3c(c2)C2OCCC2C(c2ccc(C(=O)C(C)C)cc2)N3)cc1C` (centres undefined), the growth was 39.2% (inactive). With `C=C(C)[C@@H]1CC=C2c3sc(-c4ccc(C)cc4)nc3C[C@@H](C)[C@]2(C)C1` the growth was 95.7% (inactive). In the case of `COc1ccc(C2=Nc3c(N)ncnc3NC(c3ccc4c(c3)OCO4)C2)cc1` (centres undefined), the growth was 87.4% (inactive). For `Cc1cccc(Cc2cnc(NC(=O)c3ccc4nnsc4c3)s2)c1`, the growth was 77% (inactive). In the case of `CC(=O)n1c(-c2ccc(Cl)cc2)nc2c(c1=O)C(c1ccc(Cl)cc1)c1sc3c(Cl)cccc3c1O2` (centres undefined), the growth was -32.9% (active). With `C[C@H](NC(=O)[C@@H]1CSSC[C@@H](NC(=O)c2nc3ccccc3cc2O)C(=O)NCC(=O)N1C)c1ccccc1` the growth was 24.7% (inactive). `COc1cc(/C=N/n2c(CN3CCOCC3)nc3ccccc3c2=O)cc(OC)c1OC` was tested, and the growth was 97.9% (inactive). With `COc1ccc2c(c1)O/C(=C\c1cccc(OCC(=O)Nc3nc(C)c(C)s3)c1)C2=O` the growth was -73.8% (active). With `O=c1c2c3c(sc2n2c(-c4cc(-c5ccccc5)nn4-c4ccccc4)nnc2n1Cc1ccccc1)CCCC3` the growth was 45.9% (inactive). `Cc1ccc(Cl)cc1NC(=O)c1cc2ccccc2cc1O` was tested, and the growth was -18% (active). For `COc1ccc2[nH]c(O)c(/C=c3/cc4c(c(-c5ccc(F)c(OC)c5)n3)=Nc3ccccc3-4)c2c1`, the growth was 67% (inactive). With `Clc1cccc(Cl)c1C(Nc1nc2ccccc2s1)Nc1nc2ccccc2s1` the growth was 90.8% (inactive). `COC(=O)[C@H](CSC)N(C)C(=O)[C@@H]1CSSC[C@@H](NC(=O)c2nc3ccccc3cc2O)C(=O)NCC(=O)N1C` was tested, and the growth was 45.9% (inactive). For `N[C@@H](CCCCNCC(=O)O)C(=O)O`, the growth was 96.3% (inactive). With `CC/C=C1/C(=O)C=C[C@@H]1C/C=C\CCCC(=O)O` the growth was 24% (inactive). For `CC(C)=C[C@@H]1c2c(c3ccccc3n(C)c2=O)O[C@H]2c3c(c4ccccc4n(C)c3=O)OC(C)(C)[C@@H]12`, the growth was 53.4% (inactive). For `N=C1CCC(=N)c2c1c(O)c1ccccc1c2O`, the growth was 91.6% (inactive). For `C(=N\Nc1ncc(-c2cc3cc4c(cc3o2)OCO4)s1)/c1ccco1`, the growth was 8.73% (active). In the case of `Cc1ccc2[nH]c(=O)c3c(c2c1)OC(N)=C(C#N)C31c2cc(Br)ccc2-c2ccc(Br)cc21`, the growth was 74.2% (inactive).
